# Measured values reported in PubChem BioAssay AID1479 (National Center for Advancing Translational Sciences (NCATS), 2009).
# Out of some 280,000 compounds screened, about 820 (0.29%) were called active. About 1% were inconclusive and are not listed. Only a selection was taken, and actives are over-represented in it overall. A number with no mark means an inactive call. The call rests on the fitted dose curve; in most records, active means well fitted curve in either direction with a large enough effect; inconclusive means small, poorly fitted or top-dose-only effect; inactive means flat fitted curve, though single readings scatter.
# Test: Total Fluorescence Counterscreen for Inhibitors of the Interaction of Thyroid Hormone Receptor and Steroid Receptor Coregulator 2
# Settings: TRb/SRC2 Texas Red total fluorescence interference; series mostly up to 201 µM; fluorescence change, negative = quenching: at the top concentration
# Source text: NIH Molecular Libraries Probe Production Network [MLPCN]
# NIH Chemical Genomics Center [NCGC]
# Assay Provider: R. Kip Guy, St. Jude Children's Research Hospital
# Thyroid receptor (TR) regulates many homeostatic processes including basal metabolism, cardiovascular function, body weight, and lipid trafficking. TR modulators are potential therapeutics for obesity and hyperlipidemias but current thyroid analogs have undesirable side effects, particularly cardiac stimulation. To identify inhibitors that specifically prevent the interaction of TR with the steroid receptor […] 2 (SRC2), a fluorescence polarization assay was screened. This assay detects interaction of the ligand-binding domain of human TRb with a Texas Red labeled SRC2 peptide, corresponding to a 20 amino acid region of the nuclear receptor interaction domain (Arnold et al., 2006). Total fluorescence (555 nm excitation and 632 nm emission) was measured to identify potential fluorescent and light absorbing compounds. Such compounds may be artifacts that interfere with the fluorescence polarization assay.
# Arnold, L. A.; Estebanez-Perpina, E.; Togashi, M.; Shelat, A.; Ocasio, C. A.; McReynolds, A. C.; Nguyen, P.; Baxter, J. D.; Fletterick, R. J.; Webb, P.; Guy, R. K. A high-throughput screening method to identify small molecule inhibitors of thyroid hormone receptor coactivator binding. Sci STKE 2006, p 13.
# NCGC Assay Protocol Summary:
# For screening, 5 uL/well 0.6 uM TRb and 20 nM SRC2 Texas Red in protein buffer (20mM Tris hydrochloride, 100mM NaCl, 10% glycerol, 1mM EDTA, 0.01% NP-40, 1mM DTT, 1uM T3 and 5% DMSO) was dispensed into black solid 1536-well plates (Grenier) using a solenoid-based dispenser. Following transfer of 23 nL compound or DMSO vehicle by a pin tool, the plates were centrifuged 15 s at 1000 RPM and incubated 5 hr at ambient temperature. The plates were read by an Envision (Perkin Elmer) to detect fluorescence polarization of SRC2 Texas Red (555 nm excitation and 632 nm emission). Data were normalized to unbound (all components except TRb) and bound SRC2 Texas Red controls. Total fluorescence (TF) was calculated as follows: TF = S + 2P where S and P are fluorescence readings in the parallel and perpendicular channels, respectively.
# Keywords: NIH Roadmap, MLPCN, MLI, MLSMR, qHTS, NCGC, qHTS, thyroid hormone receptor, steroid receptor coactivator, fluorescence polarization
# On the % scale 0 is the no-effect control and ±100 the full control effect; potency means the concentration at half of the fitted maximal effect; tags describe the fitted curve by direction and shape or compound fluorescence and quenching.
Compound,Potency,"fluorescence change, negative = quenching [%]"
CCC(C)(C)c1ccc(O)c(C(C)(C)CC)c1,–,-0.0155
CCCCC(=O)N/N=C/c1c(O)n(CC)c(=S)n(CC)c1=O,0.316 µM [quencher] (active),–
Clc1ccc([C@@]2(Cn3cncn3)C[C@H](Br)CO2)c(Cl)c1,–,0.213
CC(C)OC(=O)Nc1ccccc1,–,-3.86
CCCN(CCOc1c(Cl)cc(Cl)cc1Cl)C(=O)n1ccnc1,inactive,–
Fc1ccc(Oc2ccnc3cc(Cl)cc(Cl)c23)cc1,–,-9.31
CCC/C(=N\OCC)C1=C(O)CC(CC(C)SCC)CC1=O (stereo not given),–,-0.248
O=C1NC(=O)N(c2ccccc2)C(=O)/C1=C/c1ccc([N+](=O)[O-])s1,44.7 µM [fluorescent] (active),–
CCOP(=O)(OCC)SCS(=O)(=O)C(C)(C)C,–,-3.78
CCOP(OCC)OCC,–,-0.876
